Assay results as given in PubChem BioAssay (Tox21).
Records with an inconclusive call do not appear. A number with no mark means an inactive call. The source made the active and inactive calls. The call rests on the fitted dose curve.
On the % scale 0 is the no-effect control and ±100 the full control effect.

Assay: p53 small molecule agonists, cell-based qHTS assay with rat liver microsomes (AID 1963578)
Settings: HCT-116 p53RE-bla, beta-lactamase ratio, 16 h; series mostly up to 66 µM; activation: at the top concentration
Excerpt: U.S. Tox21 Program National Center for Advancing Translational Sciences [NCATS] Division of Preclinical Innovation [DPI] U.S. Environmental Protection Agency [EPA] National Institutes of Environmental Health Sciences [NIEHS] National Toxicology Program [NTP] U.S. Food and Drug Administration [FDA] Tox21 Assay Overview: p53, a tumor suppressor protein, is activated following cellular insult, including DNA damage and other cellular stresses. The activation of p53 regulates cell fate by inducing DNA repair, cell cycle arrest, apoptosis, or cellular senescence. The activation of p53, therefore, is a good indicator of DNA damage and other cellular stresses. […] The activation of the reporter gene under culture conditions can be detected by fluorescence intensity. This cell line was used to screen the Tox21 10K compound library in the condition of presence of rat liver microsomes and to identify agonists that activate the p53 signaling pathway after in vitro metabolic activation (Ooka et al., Archive of Toxicology 96:1975-1987, 2022).
Tox21 Assay Protocol Summary: The p53RE-bla cells were dispensed at 4,000cells/3ul/well in 1536-well black-clear bottom plates. After the assay plates were incubated at 37 C, 5% CO2 incubator for 5 hours, 23 nL of compounds dissolved in DMSO, positive controls or DMSO only was transferred to the assay plate. Following compound addition, 3 uL of rat liver microsomes (Molecular Toxicology, Boone, NC) at final concentration of 0.5 mg/mL and 1uL of Beta-Nicotinamide adenine dinucleotide 2-phosphate (NADPH) at final concentration of 0.5 mg/mL were transferred to the assay plate. The plates were incubated at 37 C for 16 hours. 1 uL of LiveBLAzer detection mixture was added to each well and the plates were incubated at room temperature in the dark for 2 h.
With `c1coc(Cn2cccc2)c1` the “activation” value was -0.118%. With `Cc1ccc(N=Nc2c(O)c(C(=O)O)cc3ccccc23)c(S(=O)(=O)O)c1` the “activation” value was 0.42% [at 30.3 µM]. For `CCCCCCCOC(=O)c1ccc(O)cc1`, the Potency was “inactive”. With `CC1(C)[C@@H](O)CC[C@]2(C)[C@H]3C(=O)C=C4[C@@H]5C[C@@](C)(C(=O)O)CC[C@]5(C)CC[C@@]4(C)[C@]3(C)CC[C@@H]12` the “activation” value was -6.39%. In the case of `CC(C)c1ccccc1`, the “activation” value is reported as -3.24%. For `CCCC1C(CC)=CC(CC)=CN1c1ccccc1` (stereo not given), the “activation” value was 1.83%. For `C[C@@H](O)C(=O)O`, the “activation” value was 4.04%. With `O=C1C=CC(=O)N1c1cccc(N2C(=O)C=CC2=O)c1` the “activation” value was -3.06%. In the case of `O=C(NCC(O)CO)c1c(I)c(C(=O)NCC(O)CO)c(I)c(N(CCO)C(=O)CO)c1I` (stereo not given), the “activation” value is reported as 0.074% [at 30.3 µM]. In the case of `CCCCCCCCCCCCN(CCCCCCCCCCCC)CCCCCCCCCCCC`, the “activation” value is reported as 0.0466%. For `COC(=O)Nc1nc2ccc(C(=O)C3CC3)cc2[nH]1`, the “activation” value was -1.76% [at 30.3 µM]. For `CCCCC/C=C\C=C\C(=O)OCC`, the “activation” value was -1.97%. In the case of `COc1cccc(N)c1`, the “activation” value is reported as 1.08%. For `O=C(c1ccccc1)c1cc(Cl)ccc1O`, the “activation” value was -5.3%. For `C1CCC2=NCCCN2CC1`, the “activation” value was -1.5%. With `CCCC(=O)O[C@]1(C(=O)CCl)[C@@H](C)C[C@H]2[C@@H]3CCC4=CC(=O)C=C[C@]4(C)[C@@]3(F)C(=O)C[C@@]21C` the “activation” value was 3.45% [at 30.3 µM]. With `CN(C)CC/C=C1\c2ccccc2Sc2ccc(Cl)cc21` the “activation” value was 1.21% [at 30.3 µM]. With `CC(=O)N1CCN(c2ccc(OC[C@H]3CO[C@](Cn4ccnc4)(c4ccc(Cl)cc4Cl)O3)cc2)CC1` the “activation” value was -9.11%. For `COCCOc1cc2cc(C(=O)NC3CCN(C(C)C)CC3)n(CC(=O)Nc3ccc(Cl)cn3)c2cn1`, the “activation” value was -0.578%. With `O=C(c1ccccc1)C1CCCCC1` the “activation” value was 3.39%. For `CCOC(=O)c1ccc(C2CCC(NC[C@H](O)COc3ccc(O)c(NS(C)(=O)=O)c3)CC2)cc1` (stereo not given in full), the “activation” value was -0.149%. With `CCCC/C=C/C=C\C=O` the “activation” value was 0.449%. With `N#CCCOCCC#N` the “activation” value was -4.76%. For `CC(C)(C)c1csc(-c2cc3cc(OCc4ccccc4CC(=O)O)ccc3o2)n1`, the “activation” value was 0.553%. For `NC(N)=N/N=C/c1c(Cl)cccc1Cl`, the “activation” value was -3.25% [at 30.3 µM]. For `CC[C@H]1O[C@]2(CC[C@@H]1C)C[C@@H]1C[C@@H](C/C=C(\C)C[C@@H](C)/C=C/C=C3\CO[C@@H]4[C@H](O)C(C)=C[C@@H](C(=O)O1)[C@]34O)O2`, the “activation” value was -7.34%. With `CN(C)CCN(Cc1ccccc1)c1ccccn1` the “activation” value was 0.36% [at 30.3 µM]. In the case of `CC(C(=O)O)c1ccc2c(c1)[nH]c1ccc(Cl)cc12` (stereo not given), the “activation” value is reported as -5.81% [at 30.3 µM]. With `O=[N+]([O-])c1ccc2ncccc2c1` the “activation” value was -11.9%. For `Cc1cccc(Br)c1`, the “activation” value was -6.3%. For `Nc1nnc(-c2ccc([N+](=O)[O-])o2)o1`, the “activation” value was -1.76%. In the case of `c1ccc(-c2ccccc2-c2ccccc2)cc1`, the “activation” value is reported as -5.01%. In the case of `Nc1cccnc1N`, the “activation” value is reported as 0%. With `C[C@@H](O[C@H]1OCCN(Cc2n[nH]c(=O)[nH]2)[C@H]1c1ccc(F)cc1)c1cc(C(F)(F)F)cc(C(F)(F)F)c1` the “activation” value was 0.106% [at 30.3 µM]. In the case of `COC(=O)[C@@H](N)Cc1ccc(O)c(O)c1`, the “activation” value is reported as -0.745% [at 30.3 µM]. With `CCCCCCCCCCCCCCC[C@H](O)[C@@H](N)CO` the “activation” value was 1.21% [at 30.3 µM]. With `CC/C(C)=N\O[Si](C)(O/N=C(\C)CC)O/N=C(\C)CC` the “activation” value was 2.12%. For `CCc1cccc(N(C)C(N)=Nc2cccc3ccccc23)c1`, the “activation” value was -0.811% [at 30.3 µM]. For `C[C@]12CC[C@@H]3c4ccc(O)cc4CC[C@H]3[C@@H]1CC[C@@H]2OC(=O)CCC1CCCC1`, the Potency was “inactive”. For `c1cc(C(c2ccc(OCC3CO3)cc2)c2ccc(OCC3CO3)cc2)ccc1OCC1CO1` (stereo not given), the “activation” value was 0.0621%.
